# Results as given in PubChem BioAssay (NCI).
# Where “and” joins values, the source holds several entries; their conditions need not be identical. Identical values can stand only once. About 83,000 compounds went through this panel and 20% of them were active in at least one assay; those are over-represented in the sample as a whole.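 Method: cells in 96-well plates; compound added at one concentration; 48 h incubation; percent growth measured; values under 10 scored active.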 Calls of active or inactive are those of the source.
# Tested on: HL-60(TB) leukemia
# Experiment: NCI-60 one-dose screen, 48 h (100 = growth as untreated, 0 = no growth, -100 = all killed)
# Conditions: 10 µM unless noted
row,SMILES,growth
1,Nc1nc2c(s1)CCc1cn(S(=O)(=O)c3ccccc3)cc1-2,70.6% (inactive) and 76.2% (inactive)
2,O=C(CN1C(=O)NC2NC(=O)NC21)N/N=C/c1ccccc1[N+](=O)[O-] (stereo not given),99.2% (inactive)
3,COc1ccc(Cn2c(NCCCN(C)C)nc(=O)n(Cc3ccc(F)cc3)c2=O)cc1,95.7% (inactive)
4,CCNC(=O)c1[nH]cc(-c2ccccc2)c1-c1cc(OC)c2c(c1OC)OCO2,94.7% (inactive)
5,CC1(C)CC[C@]2(C(=O)O)CC[C@]3(C)C(=CC[C@@H]4[C@@]5(C)C/C(=C/O)C(=O)C(C)(C)[C@@H]5CC[C@]43C)[C@@H]2C1,4.77% (active)
6,NCCOc1ncccc1/C=C1\c2ccccc2-c2ccc([N+](=O)[O-])cc21,-41.7% (active)
7,CC(C)(C)OC(=O)N1CCc2c(sc3ncnc(N/N=C/c4cccc(Br)c4)c23)C1,71.8% (inactive)
8,O=C(Nc1ccc(-n2cc(-c3ccncc3)c(-c3ccc(O)c(Cl)c3)n2)cc1)Nc1ccc(Cl)c(C(F)(F)F)c1,-4.77% (active)
9,Cc1ccc(Nn2c(SCC(=O)Nc3nc(-c4ccccc4)cs3)nc(C)c2C)cc1,63.8% (inactive)
10,Cc1nn(-c2ccccc2)c(Oc2ccccn2)c1-c1nc2ccccc2s1,85.3% (inactive)
11,CN(C)CCCn1c2c(c3ncccc3c1=O)C(=O)c1ccccc1-2,45.6% (inactive)
12,CCOC(=O)C1=CN(C)C=C(C(=O)OCC)C1c1cc(Br)c(OCC)c(OC)c1,66.7% (inactive)
13,COc1ccc([N+](=O)[O-])c(C(=O)O)c1,111% (inactive)
14,COc1cc2c(c(OC)c1OC)CCC(c1cccc(C(=O)Nc3ccc(C#N)cc3)c1)O2 (stereo not given),15.2% (inactive)
15,CCOC(=O)c1c(C)oc(C)c(C(=O)OCC)c1=O,247% (inactive) and 61.2% (inactive)
16,O=C1c2c(c3c4ccccc4[nH]c3c3ccc4ccccc4c23)C(=O)N1CCN1CCCCC1,9.19% (active)
17,OC(COc1ccccc1Cl)COc1ccccc1Cl,94.3% (inactive)
18,COc1cccc(CCC2CCCN(c3cc(C)nc(N)n3)C2)c1 (stereo not given),1.26% (active)
19,COc1cc(OC)cc(-c2n[nH]nc2-c2ccc3c(c2)OCO3)c1,8.65% (active)
20,C=C(C)[C@@H]1CC[C@]2(C(=O)NCCNCCN)CC[C@]3(C)[C@H](CC[C@@H]4[C@@]5(C)C/C(=C/c6ccncc6)C(=O)C(C)(C)[C@@H]5CC[C@]43C)[C@@H]12,74.1% (inactive)

row,SMILES,growth
1,CCN(CC)c1ccc(\C=N/N=C(N)/C(N)=N\N=C/c2ccc(N(CC)CC)cc2)cc1,112% (inactive)
2,CCN1C[C@@H](C)n2c(c(O)c3c(=O)n(Cc4ccc(F)c(Cl)c4)nc(C(=O)NC)c32)C1=O,36.7% (inactive)
3,O=C(/C=C/C=C/c1ccc2c(c1)OCO2)N/N=C\c1ccc(O)cc1O,-0.489% (active)
4,NC(Cc1c[nH]c2ccccc12)C(=O)O (stereo not given),108% (inactive) and 109% (inactive)
5,Clc1ccc(/C=N\N2CCCCCC2)cc1,99.3% (inactive) and 77.3% (inactive)
6,CCCCCCCOc1c(OC)cc(C2CC(=O)Nc3c2c(C)nn3-c2nc3ccccc3[nH]2)cc1OC (stereo not given),10.5% (inactive)
7,COc1cc(CNC(=O)CCCC/C=C/C(C)C)ccc1OCc1nnc(Nc2ccccc2F)o1,89.7% (inactive)
8,COc1ccc(-c2nn(-c3ccc(Cl)cc3)cc2-c2nc3ccccc3[nH]2)cc1,114% (inactive)
9,COc1cnc2c(c1)C(=O)c1c-2n(CCCN2CCCC2)c(=O)c2cc([N+](=O)[O-])ccc12,-24.9% (active)
10,O=[N+]([O-])c1ccc(S(=O)Cc2ccccc2)c([N+](=O)[O-])c1 (stereo not given),56.4% (inactive) and -7.5% (active)
11,Fc1cc(C2=NNC(c3ccc[nH]3)C2)ccc1-n1ccc(C(F)(F)F)n1 (stereo not given),55.3% (inactive)
12,Cc1ccccc1Cn1cnc2ccc(-c3cc(NC(=O)c4ccc(NC5CCN(C)CC5)cc4)n[nH]3)cc21,79.4% (inactive)
13,C#Cc1cccc(NC(=O)c2ccccc2NC(=O)CCl)c1,91.6% [8.25 µM] (inactive)
14,COc1ccc(C(=O)/C=C/c2c(C(F)(F)F)nc3ccccn23)cc1OC,2.72% (active)
15,COc1cc(-c2ncn(/C=C\C(=O)OC(C)C)n2)cc(C(F)(F)F)c1,7.55% (active)
16,Cc1ccc(C2CC(c3ccc(Nc4nc(NCCO)nc(NCCO)n4)cc3)=NN2c2ccc(Cl)cc2)cc1 (stereo not given),80.7% (inactive)
17,CCCCCCCCCCCCCCCC[N+](C)(C)CCN(Cc1ccc(OC)cc1)c1ncccn1,-52.7% (active) and -2.88% (active)
18,O=S(=O)(NCCNc1nccc(-c2c(-c3cccc(F)c3)nc3occn23)n1)c1cccc2ccccc12,51.9% (inactive)
19,O=c1[nH]c2cc(Cl)c(Cl)cc2o1,120% (inactive)
20,C#CC(=O)Nc1cccc(Nc2nc3c(c(NCc4ccccc4)n2)CCCC3)c1,-25.5% (active)
